From the supplement of paper PMC10981050
Structures can show the parent of a compound that is named as a salt.

The compounds below were run on MOLM14 (assay: cell viability relative to vehicle control; higher = less cytotoxic). Details: 10 µM; SRSF2 genotype: SRSF2 P95H/wt.
Procedure, shortened: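 Screening covered the Selleck bioactive, kinase and epigenetic probe libraries, less identity-inconsistent compounds, on CRISPR-edited mutant clones and isogenic wild-type clones of four leukaemia lines. Cells, at 2000 per well in 50 µL medium, received a single 10 µM acoustically dispensed dose. After 48 h the supernatant was removed and CellTiter-Glo luminescence was read. Viability was analysed in Genedata Screener as percent of the on-plate vehicle control.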

SMILES | cell viability [%]
CC(C)NCC(O)COc1ccc(CCOCC2CC2)cc1 (stereo not drawn) [Betaxolol hydrochloride (Betoptic)] | 99.5
c1ccc2[nH]c(-c3cscn3)nc2c1 [Thiabendazole] | 97.8
Cc1c[nH]c(C=C2C(=O)Nc3ccccc32)c1CCC(=O)O | 32.7
C[C@H](NC(=O)CCc1nc2ccccc2c(=O)[nH]1)c1ccccc1 | 105
C=CC(=O)N1C[C@H](Nc2ncnc3[nH]ccc23)CC[C@@H]1C | 81.1
CC(=O)Nc1ccc(C(=O)Nc2ccccc2N)cc1 [CI994 (Tacedinaline)] | 31.6
N#Cc1c(NC(=O)c2cccc3ccccc23)sc2c1CCCC2 [JNK inhibitor IX] | 14.5
CNC(=O)c1cc(COc2nnc(Nc3ccc(Cl)cc3)c3ccoc23)ccn1 [Telatinib (BAY 57-9352)] | 108
Cn1c(N2CCCCS2(=O)=O)nc(C(=O)NCc2ccc(F)cc2)c(O)c1=O | 112
CCC[C@@H]1C[C@@H](C(=O)N[C@@H]([C@H]2O[C@H](SC)[C@H](O)[C@@H](O)[C@H]2O)[C@H](C)Cl)N(C)C1 [Clindamycin HCl] | 96.5
COCCNC(=O)Nc1ccc2nc(-c3cccs3)c(-c3cccs3)nc2c1 [ACSS2 inhibitor] | 89.1
CC(C)=CCCC(C)(O)C1CCC2(C)C1C(O)CC1C3(C)CCC(O)C(C)(C)C3C(OC3OC(CO)C(O)C(O)C3OC3OC(C)C(O)C(O)C3O)CC12C [(20S)Ginsenoside Rg2] | 104
COC1C(O)C(O)C(O)C(O)C1O (stereo not drawn) [Sequoyitol] | 105
